In PubChem BioAssay one finds inhibition data, which are given here for 40 compounds.

The structures appear in SMILES notation. A number with no mark means an inactive call. Activity calls are given as the source filed them. Cut-off read from the data, not from the text of the source: active = inhibition above about 33%; inactive = the rest.

The nature of this assay: compounds suppressing VP16-driven luciferase signal – cell-based, luminescence, high throughput, counter-screen for LRH-1 inverse agonist project (AID 651615). The settings on record: Gal4-VP16 luciferase reporter cells, at 3.6 µM, stronger effect = higher value. A general note: Counterscreens check selectivity or assay interference.
A word on the inhibition: it is the drop in the measured response relative to a control, in per cent. For `COc1ccc(S(=O)(=O)Nc2cc3c4c(oc3c3ccccc23)CCCC4=O)cc1`, the inhibition is -1.29%. Consider `Cc1c(Cl)cccc1NC(=O)CNc1ccccc1F`, for which the inhibition was -6.92%. The figure for `OC[C@@H]1CN(Cc2ccc(-c3ccccc3)cc2)C[C@H](n2cnc3c(NC4CCC4)ncnc32)O1` is 56% (active); for `CC1(C)Cc2ccccc2-c2nnnn21` it is -5.72%. The figure for `CCn1c(=S)sc2c(=O)n(CC(=O)Nc3ccc(OC)c(Cl)c3)c(C)nc21` is 4.75%; for `CC(C)Oc1cccc(-c2cc(C(=O)NN3CCOCC3)c3ccccc3n2)c1` it is -17.7%; for `O=C(Nc1cccc(S(=O)(=O)N2CCCCC2)c1)c1ccc([N+](=O)[O-])o1` it is -4.21%. As to `CCc1cc(=O)oc2c(C)c(OCC(=O)NC3CC(C)(C)NC(C)(C)C3)ccc12`, the inhibition was 3.79%. For the compound `O=C(C1=C[C@@H](C2CCCCC2)C[C@@H](OCc2ccc(CO)cc2)O1)N1CCN(Cc2ccc3c(c2)OCO3)CC1`, the inhibition was 4.7%. The same measure for `c1ccc(Oc2nc(-c3cccnc3)nc3ccccc23)cc1`: 1.32%.

On to `CCC1(C)OC(=O)N2CCc3c(C)[nH]c4c(C)ccc(c34)C21C` (stereo not given), for which the inhibition was 12.7%. The figure for `CC(=O)Nc1cc(-c2ccccc2N(C)C)cn2c(-c3ccc(S(C)(=O)=O)cc3)cnc12` is -14.6%; for `C=CCNc1sc(C(=O)c2ccccc2)c(N)c1C#N` it is 6.37%; for `CCCc1cc(=O)n2nc(N3CCC(C(=O)N4CCN(c5ccc(OC)cc5)CC4)CC3)sc2n1` it is 49.8% (active).

As to `O=C(Nc1ccc(N2CCN(C(=O)c3ccccc3)CC2)cc1)c1ccc([N+](=O)[O-])o1`, the inhibition is -9.49%.

For the compound `C/C(=N\N1CCN(c2ccc(Cl)cc2)CC1)c1cccc([N+](=O)[O-])c1`, the inhibition is 8.61%. The figure for `COC(=O)CC1(C(=O)OC)Oc2ccc(Br)cc2C(=O)N1c1cc(Cl)c(Cl)cc1Cl` (stereo not given) is 20.2%; for `COc1cc2c(cc1OC)CN(C(=O)CN1CCN(S(=O)(=O)c3ccc(C)c(C)c3)CC1)CC2` it is 16.1%. As for `CCOC(=O)c1c(C)[nH]c(C(=O)COC(=O)/C=C/c2ccc3c(c2)OCO3)c1C`, the inhibition is 7.82%. The figure for `CCOc1cc(/C=N/Nc2nnc(C)n2N)ccc1O` is 2.17%. For `Cc1ccc(Cn2nc(C)c(NC(=O)c3noc4c3CCCCC4)c2C)cc1`, the inhibition is -1.13%. Consider `CCCc1cc(=O)oc2cc(C)cc(OCC(=O)NC3CC3)c12`, for which the inhibition is -6.08%.

For `CC(=O)N1CCc2c(sc(NC(=O)Cc3ccccc3)c2C#N)C1`, the inhibition is -30.8%. On to `Cc1cc(C(=O)CSc2nnnn2C)c(C)n1CCc1ccc(F)cc1`, for which the inhibition is -3.7%. The figure for `S=C(Nc1ccc(Br)cc1)Nc1ccc2c(c1)OCCO2` is -71.3%. The same measure for `CCC(=O)N1CCN(c2ccc(NC(=O)c3ccc([N+](=O)[O-])o3)cc2)CC1`: -25%; for `CC1(C(=O)NCc2ccc(Cl)cc2)CCN1C(=O)Cc1ccc(Cl)cc1Cl` (stereo not given): 4.22%. The figure for `C=CCNc1nc2c(c(=O)n(C)c(=O)n2C)n1CCCCCC` is 47.2% (active); for `Cc1ccc(S(=O)(=O)NCc2ccncc2)c(C)c1C` it is 53.4% (active). Consider `O=C(COc1ccc2c(-c3ccccc3)cc(=O)oc2c1)NCCCn1ccnc1`, for which the inhibition is -19.5%. The figure for `O=C(Nc1ccc(Cc2ccncc2)cc1)c1ccc([N+](=O)[O-])o1` is -16.8%; for `COc1ccc(NC(=O)CN2C(=O)NC3(CCCC3)C2=O)cc1Cl` it is -7.78%; for `Nc1nc2ccccc2n1/N=C/c1ccc([N+](=O)[O-])s1` it is -3.2%. Regarding `Cc1nnc(SCC(=O)Nc2sc3c(c2C(N)=O)CCCC3)[nH]c1=O`, the inhibition was -3.51%. The same measure for `COc1cc(OC)cc(-c2oc3cccnc3c2C#CCCO)c1`: -0.7%; for `CC(=O)N1CCc2c(sc(NC(=O)Cc3ccc(F)cc3)c2C#N)C1`: -35.5%; for `O=C(CCl)Nc1ccc2c(c1)OCO2`: -14.7%. `CCOc1ccccc1C(=O)Nc1cc2c(cc1N1CCCC1)n(CC)c(=O)n2CC`: the inhibition was 49.6% (active). The figure for `COc1cc(/C=N/NC(N)=S)ccc1OCC(=O)Nc1ccc(C)cc1` is -1.66%; for `Cc1nn(CC(=O)Nc2ccc(N3CCOCC3)cc2)c(C)c1Cl` it is -1.64%.
